From PubChem BioAssay (Tox21) come the findings set out here.

Molecules are shown by their SMILES. Inconclusive results are not listed. Values without a mark were called inactive. Calls of active or inactive are those of the source. Calls follow the shape of the full dose curve.

This assay can be described thus: qHTS assay to identify small molecule agonists of the AP-1 signaling pathway - cell viability counter screen (AID 1159525). Also: nearly all actives have a fitted effect of over 55% in size. Conditions: ME-180 (cervical carcinoma) AP-1-bla cells viability, ATP luminescence, 5 h; series mostly up to 76.8 µM. The source says: National Center for Advancing Translational Sciences [NCATS]
NIH Chemical Genomics Center [NCGC]
U.S. Environmental Protection Agency [EPA]
National Institutes of Environmental Health Sciences [NIEHS]
National Toxicology Program [NTP]
U.S. Food and Drug Administration [FDA]
Activator protein-1 (AP-1), a transcription factor, plays an important role in tumor genesis by regulating genes involved in cell proliferation, differentiation, apoptosis, and angiogenesis. AP-1 activity is induced by a complex network of signaling pathways that involves extracellular signals, such as growth factors. The AP-1 protein complex formed from c-Fos and c-Jun binding to the AP-1 response element results in transcriptional activation of genes containing such elements within their promoter.
Low molecular weight molecules have been discovered and developed to modulate various components of these signaling pathways, for example, MAP kinase inhibitors. However, many points of pathway modulation remain untested due to the lack of chemical probes making this signaling locus of general interest.
Using a beta-lactamase reporter-gene under control of the AP-1 response element, a cell-based assay [CellSensor(TM) AP-1-bla ME-180 developed by Invitrogen Corp.] was used to measure EGF-induced signaling. The Tox21 10K library compounds were measured for their ability to positively modulate the action of EC50 EGF on reporter gene activity. Compounds were screened in a 15-pt titration series in 1536-well format. The cytotoxicity of the Tox21 compound library against this cell line was tested in parallel by measuring the intra cellular ATP content in the same wells.
Tox21 Assay Protocol Summary:
2500 cells/5uL in Opti-MEM medium containing 0.5% dialyzed FBS, 0.1 mM NEAA, 1 mM sodium pyruvate and 10 mM HEPES was dispensed into 1536-well black wall/clear bottom plates using a Multidrop dispenser and cells were cultured at 37 degrees Celsius overnight. Next day 23 nL of compounds dissolved in DMSO, positive controls or DMSO were delivered to each well using a pin tool. The plates were incubated at 37 degrees Celsius for 5 hours. 1 uL of LiveBLAzerTM B/G FRET substrate (Solution A+B+C+D) was added to each well using a Flying Reagent Dispenser. After incubated at room temperature for 2.5 hours the plates were measured on an EnVision plate reader at Excitation 405nm, Emission1=460nm and Emission 2=530nm. The %Activity was determined from the ratio of 460nm/530nm.
After the plates were read for Beta-Lactamase assay on Envision; 3 ul Cell Titer Glo (Promega) was added to measure the cytotoxicity and the plates were then incubated at RT in dark for 30 min. The luminescence was read on ViewLux (Perkin Elmer, Shelton, CT) using 6 sec exposure. ViewLux data was expressed as relative luminescence units.
For primary data analysis, raw plate reads for each titration point were first normalized relative to […] EGF control (100%) and DMSO only wells (basal, 0%).
For primary data analysis for viability assay, raw plate reads for each titration point were first normalized Tetra n-octyl ammonium bromide control (-100%) and DMSO (control, 100%).
A general note: In qHTS, concentration-response curves come from the screen itself.
As for `CC(CO)c1ccccc1` (stereo not given), the outcome was inactive. Still for that read-out and setting: as for `C=Cc1ccccn1`, the entry is “inactive”; as for `N#Cc1ccc(C(=O)O)cc1`, “inactive”; as for `C=C(C)C(=O)OCCNC(C)(C)C`, “inactive”. The same measure, in the same setting: as for `O=C(O)c1cc(Cl)cc([N+](=O)[O-])c1Cl`, the entry is “inactive”. As for `COP(=O)(OC)OC(c1ccc(Cl)cc1)P(=O)(OC)OC` (stereo not given), the molecule was classed as inactive. Take `CC(CN)CC(C)(C)CCN` (stereo not given): the molecule was classed as inactive. For `O=C(NCCc1c[nH]c2ccccc12)c1cccnc1`, the molecule was called inactive. Still for that read-out and setting: the result for `CNS(=O)(=O)CCc1ccc2[nH]cc(C3CCN(C)CC3)c2c1` reads “inactive”.

Regarding `CCOCCOC(=O)/C=C/c1ccc(OC)cc1`, the molecule was classed as inactive. As to `CCNC(=O)C1CC(C)CCC1C(C)C` (stereo not given), the outcome was inactive.

Turning to `O=C(CCN1CCN(CCO)CC1)N1c2ccccc2Sc2ccc(C(F)(F)F)cc21`, the outcome was inactive. As to `Nc1ncnc(Nc2ccccc2)n1`, the result was inactive. As to `C[C@@H](O)[C@H]1C(=O)N2C(C(=O)O)=C(SCCN=CN)C[C@H]12`, the result was inactive. As to `COc1ccc(C2CNC(=O)C2)cc1OC1CCCC1` (stereo not given), the molecule was called inactive.

On to `CC(COC(C)(C)C)OCCCO` (stereo not given), for which the call was inactive. On to `O=C1c2ccccc2C(=O)c2cc(S(=O)(=O)O)ccc21`, for which the molecule was classed as inactive.

Consider `O=Cc1ccc(Cl)c(Cl)c1`, for which the result was inactive. Take `CC(=O)c1sc(C)nc1C`: the molecule was classed as inactive.

As for `CC(=O)Nc1ccc(S(=O)(=O)Cl)cc1`, the outcome was inactive. Consider `COC(=O)c1ccccc1C(=O)c1ccc(OCCN2CCCCC2)cc1`, for which the outcome was inactive.

Turning to `BrCCCCCBr`, the result was inactive. Same read-out and setting: the result for `CC(C)(C)c1cc(CCC(=O)NN)cc(C(C)(C)C)c1O` reads “inactive”. On the same count and under the same terms, the result for `NNc1nnc(NN)c2ccccc12` reads “inactive”; that for `O=C(NCC(O)CO)c1c(I)c(C(=O)NCC(O)CO)c(I)c(N(CCO)C(=O)CO)c1I` (stereo not given), “inactive”. Take `OC[C@H](Cc1cccc(O)c1)[C@H](CO)Cc1cccc(O)c1`: the call was inactive. Still for that read-out and setting: the result for `O=C1c2ccccc2C(=O)C1c1ccccc1` reads “inactive”; that for `FC(F)(F)c1ccccc1-n1ccnc1`, “inactive”. The same measure, in the same setting: as for `NS(=O)(=O)c1cc2c(cc1Cl)CN(C1CCCCC1)C2=O`, the entry is “inactive”. For `CN1CCN(CC(=O)N2c3ccccc3C(=O)Nc3cccnc32)CC1`, the viability change, negative = cytotoxic was 2.29% [at 6.97 µM]. For `COc1ccc(S(=O)(=O)N2c3ccc(Cl)cc3[C@@](O)(c3ccccc3Cl)[C@H]2C(=O)N2CCC[C@@H]2C(N)=O)cc1OC`, the result was inactive. Still for that read-out and setting: as for `CN1C(C)(C)CCCC1(C)C`, the entry is “inactive”; as for `C#CC(C)N(C)C(=O)Nc1ccc(Cl)cc1` (stereo not given), “inactive”. Turning to `CC(=C(CCOC(=O)C(C)C)SSC(CCOC(=O)C(C)C)=C(C)N(C=O)Cc1cnc(C)nc1N)N(C=O)Cc1cnc(C)nc1N`, the outcome was inactive. On the same count and under the same terms, as for `NS(=O)(=O)c1ccc(NC(=O)CCC(=O)O)cc1`, the entry is “inactive”; as for `CCCC/C=C\CCCCCCCCCC=O`, “inactive”; as for `COc1ccc(OC)c(Cl)c1`, “inactive”.

As for `COC(=O)CCCCCCCC(=O)OC`, the molecule was classed as inactive. On the same count and under the same terms, the result for `C=C(C)C(=O)OCC(C)(C)COC(=O)C(=C)C` reads “inactive”; that for `Cc1cccc(C)c1NC(=O)c1ccccc1C(=O)O`, “inactive”.
